Compounds with a hit are over-represented: about 2.4% of the library has one in this group of screens.
FEN1 inhibitor: blocks human flap endonuclease 1 | P39748 | Recombinant FEN1 flap cleavage, fluorescence, 15 min | Potency, µM (titrated, usually from 114 µM), for inactives: top-dose activity change, negative = inhibition, usual class: inhibitors | 390,000 tested, 0.35% active; further: on the % scale 0 is the no-effect control and ±100 the full control effect; nearly all actives have a fitted effect of over 65% in size
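Compounds are tested as a concentration series against 10 nM FEN1; after a 15 min room-temperature preincubation, 50 nM substrate starts cleavage, with plate reads at 0 and 15 min. Normalized responses are fitted by a Hill equation.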
POLI inh: blocks human DNA polymerase iota activity; 390,000 tested, 1% active; Potency, µM (highest dose often 115 µM), inactives show at the highest dose activity, negative = inhibition, most hits filed as inhibitors; AID 588590; Q9UNA4; Pol iota fluorescent replication assay, 10 min
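Pol iota at 10 nM preincubated 15 min with compounds at room temperature; reaction started with fluorescent substrate, 50 nM final. Fluorescence read kinetically at 0 and 10 min; buffer-only wells as negative control.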
Pol beta inh: inhibitors of human DNA polymerase beta; P06746; Pol beta primer extension/strand displacement, fluorescence kinetic; Potency, µM (top dose mostly 114 µM), for the others: top-dose activity change, negative = inhibition, most hits filed as inhibitors; 340,000 tested, 1.3% active; further: on the % scale 0 is the no-effect control and ±100 the full control effect
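Enzyme-only controls used 10 nM Pol beta; buffer lacking enzyme served as negative control. Compound preincubated 15 min, then 50 nM substrate added; 0 and 10 min reads at room temperature.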
Pol eta inh: blocks human DNA polymerase eta activity; Potency, µM (series often up to 114 µM), without a hit: top-dose activity change, negative = inhibition, hits mostly inhibitors; 390,000 tested, 1.2% active; recombinant Pol eta, fluorescent DNA replication assay; Q9Y253; AID 588591; further: on the % scale 0 is the no-effect control and ±100 the full control effect
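Pol eta (10 nM) was preincubated with compounds for 15 min at room temperature, after which fluorescent replication substrate (50 nM final) was added to start the reaction. Fluorescence was read kinetically at 0 and 10 min.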
Pol kappa inh: blocks human DNA polymerase kappa activity. Q9UBT6. purified Pol kappa, fluorescent DNA synthesis assay, 10 min. Potency, µM (doses to about 107 µM), inactives show top-dose activity, negative = inhibition, usual class: inhibitors. 400,000 tested, 0.53% active. AID 588579; further: on the % scale 0 is the no-effect control and ±100 the full control effect
Target sequence (Q9UBT6 whole entry, looked up): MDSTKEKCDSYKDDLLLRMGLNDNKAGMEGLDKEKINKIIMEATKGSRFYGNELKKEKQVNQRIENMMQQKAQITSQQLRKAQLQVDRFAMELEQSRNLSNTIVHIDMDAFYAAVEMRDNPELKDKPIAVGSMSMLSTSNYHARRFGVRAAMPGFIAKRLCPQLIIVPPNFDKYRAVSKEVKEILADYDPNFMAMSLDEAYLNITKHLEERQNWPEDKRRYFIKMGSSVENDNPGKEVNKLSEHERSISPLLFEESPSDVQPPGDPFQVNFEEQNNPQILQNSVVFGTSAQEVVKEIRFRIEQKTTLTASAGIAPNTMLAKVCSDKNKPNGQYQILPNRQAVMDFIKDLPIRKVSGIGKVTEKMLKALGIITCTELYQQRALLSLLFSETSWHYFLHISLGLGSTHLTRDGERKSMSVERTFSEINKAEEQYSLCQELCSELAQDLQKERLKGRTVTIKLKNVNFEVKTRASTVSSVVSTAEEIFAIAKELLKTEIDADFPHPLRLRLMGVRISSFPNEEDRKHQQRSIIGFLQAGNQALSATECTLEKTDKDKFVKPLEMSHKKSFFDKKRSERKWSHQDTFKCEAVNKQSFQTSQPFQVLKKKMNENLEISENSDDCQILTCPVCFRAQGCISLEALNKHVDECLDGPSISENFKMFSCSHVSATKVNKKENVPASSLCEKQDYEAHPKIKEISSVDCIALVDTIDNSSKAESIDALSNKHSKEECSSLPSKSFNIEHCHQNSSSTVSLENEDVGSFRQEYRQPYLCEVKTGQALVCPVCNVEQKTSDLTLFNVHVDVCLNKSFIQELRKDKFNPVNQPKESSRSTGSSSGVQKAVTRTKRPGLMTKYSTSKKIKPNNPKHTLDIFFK
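Fluorescent qHTS in 1536-well format: enzyme (10 nM) and compound sat 15 min at room temperature before 50 nM substrate (final) was added. Signal taken at 0 and 10 min; no-enzyme buffer wells were negative controls.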
WRN inhibitor: inhibitors of human WRN helicase. Potency, µM (series often up to 114 µM), without a hit: at the top dose activity change, negative = inhibition, most hits filed as inhibitors. 360,000 tested, 0.46% active. AID 651768. WRN helicase unwinding, fluorescent forked duplex, kinetic; further: on the % scale 0 is the no-effect control and ±100 the full control effect; nearly all actives have a fitted effect of over 55% in size
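WRN at 20 nM final preincubated with compound 15 min at room temperature; reaction started with 100 nM fluorophore/quencher forked duplex oligonucleotide and 2 mM ATP final. Unwinding followed kinetically by red fluorescence (ex 525, em 598 nm).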
The depositor's hits bear a star; ? = inconclusive; nt = no result given; [ ] = another dose, or the depositor's remark. The call rests on the fitted dose curve; in most records, active means well fitted curve in the direction sought with a large enough effect; inconclusive means small, poorly fitted or top-dose-only effect, or another doubt; inactive means no such curve, though single readings can be large; an effect the other way counts as inactive or inconclusive. Potency means the concentration at half of the fitted maximal effect.

SMILES	FEN1 inhibitor	POLI inh	Pol beta inh	Pol eta inh	Pol kappa inh	WRN inhibitor
COc1cc(/C=N/NC(=O)c2ccc3c(c2)OCO3)ccc1O	13%	-2%	?	-13%	8%	-2%
O=C(OCC(=O)N1CCN(c2ccccc2)CC1)c1ccc2ncsc2c1	-1%	?	89µM*	?	-40%	-13%
Cc1nnc(N2CCCC(C(=O)NCc3ccccc3)C2)c2nn(-c3ccccc3)c(C)c12 (centres undefined)	-4%	22%	29%	-11%	-1%	nt
O=C1NC(=S)SC1=Cc1cc(Br)ccc1O	?	?	nt	50µM*	-15%	?
CCCCS(=O)(=O)/C=C\C1C2C=CC(C2)C1S(=O)(=O)CCCC (centres undefined)	9%	5%	-20%	-6%	-10%	9%
O=S(=O)(Nc1ncnc2sc3c(c12)CCC3)c1ccc(Cl)s1	-5%	?	-2%	35µM*	0%	-30%[57.1 µM]
O=C(COc1ccccc1[N+](=O)[O-])Nc1cccc(S(=O)(=O)NC2=NCCCCC2)c1	-9%	79µM*	nt	20µM*	-34%	-29%
Cn1c(=O)c2[nH]c(NCCCN3CCOCC3)nc2n(C)c1=O	2%	5%	89µM*	2%	-4%	-2%
CCOc1cc2ccccc2cc1C(=O)OCC(=O)Nc1ccc(Br)cc1	8%	23%	nt	nt	-14%	nt
C[N+](C)(C)c1ccc(/C=C/c2ccnc3ccccc23)cc1	45µM*	31%	nt	nt	-41%	nt
CCOc1ccccc1NC(=O)c1ccc2c(Cl)c3c(nc2c1)CCC3	18%	-3%	18%	2%	-16%	nt
CCCC(=O)N(Cc1cc(=O)[nH]c2ccccc12)c1cccc(C)c1	1%	34%	7%	-3%	-5%	-2%
Cc1c(NS(=O)(=O)c2cccc(C(=O)NCc3ccc(Cl)cc3)c2)c(=O)n(-c2ccccc2)n1C	-8%	15%	?	-2%	-11%	-2%
Cc1cccc(Cn2cc(S(=O)(=O)c3ccc(Cl)cc3)c(=O)c3cc4c(cc32)OCO4)c1	-9%	34%	32%	-6%	-1%	nt
O=C(O)C1Nc2c(C(F)(F)F)ccc(Cl)c2C2C=CCC12 (centres undefined)	10%	?	45µM*	?	-6%	-11%
CC(C)(C=O)C1=CC(=O)c2ccccc2C1=O	?	?	0%	?	4%	50µM*
CN(C)c1ccc(/C=C/c2ccnc3ccccc23)cc1	-23%	26%	nt	nt	-8%	nt
CCc1ccc(NC(=O)Cn2c(=O)n(CCCC(=O)NCc3ccccc3OC)c(=O)c3ccccc32)cc1	-1%	3%	0%	-7%	-15%	nt
CC(C)(C)c1nnc(N/N=C/c2ccc(Br)cc2)n(N)c1=O	9%	15%	3%	-21%	-7%	-15%
CCOC(=O)c1ccc(S(=O)(=O)Nc2nc3cc(S(=O)(=O)NC4=NCCCCC4)ccc3s2)cc1	-8%	14µM*	1%	-5%	-3%	?
COc1ccc(NC(=O)CN(C)S(=O)(=O)c2ccc3c(c2)CCCN3C(C)=O)cc1Cl	-8%	15%	24%	-13%	-2%[60.1 µM]	nt
CCCCn1cc(S(=O)(=O)c2ccc(Cl)cc2)c(=O)c2cc(F)c(N3CCCCC3)cc21	10%	2%	2%	-10%	2%	nt
O=C(NN=C1CCCC1)c1cc(O)cc(O)c1	-26%	35µM*	20µM*	50µM*	?	-33%
CCCC1Nc2ccc(C(=O)O)cc2C2C=CCC12 (centres undefined)	?	18µM*	35µM*	8.9µM*	35µM*	?
COc1cc(/C=N/n2c(-c3n[nH]c4c3CCC4)n[nH]c2=S)cc(OC)c1O	5%	42%	8%	-9%	5%	-12%
SMILES	FEN1 inhibitor	POLI inh	Pol beta inh	Pol eta inh	Pol kappa inh	WRN inhibitor
O=C(NCc1noc2ccccc12)Nc1ccc(F)cc1F	2%	16%	-9%	-11%	-16%[60.1 µM]	nt
COc1cccc2cc(C(=O)Oc3ccccc3)c(=O)oc12	-5%	0%	89µM*	?	-13%	-9%
COc1ccccc1C(C)NCC(=O)c1c(C)[nH]c2ccccc12 (centres undefined)	1%	20%	nt	nt	-18%	nt
O=c1cc(-c2ccccc2)oc2cc(O)c(O)cc12	nt	nt	nt	nt	3.2µM*	nt
Cc1cc(C)cc(NC(=O)Nc2c[nH]c(=O)[nH]c2=O)c1	5%	5%	?	-18%	2%	nt
Clc1ccc(-c2nnc3sc(-c4ccc(Br)o4)nn23)cc1	-1%	89µM*	0%	?	-16%	-37%
COC(=O)c1ccc(NC(=O)c2nc(S(=O)(=O)Cc3ccccc3F)ncc2Cl)cc1	-8%	?	nt	nt	3%	nt
CCn1c(SCC(=O)c2ccc(CNC(C)=O)o2)nnc1-c1cccs1	5%	?	45µM*	?	-28%	-15%[57.1 µM]
CC(C)CCNC(=O)C1CCN(S(=O)(=O)c2ccc3c(c2)CC(C)N3C(=O)C2CCC2)CC1 (centres undefined)	-14%	-2%	56µM*	-10%	3%	-6%
COc1ccc2c(=O)c3c(=O)n(Cc4ccco4)c(-c4ccccc4)nc3oc2c1	-7%	1%	-12%	4%	-10%	-8%
CCCCC1C(=O)N(c2ccccc2)N(c2ccccc2)C1=O	0%	?	-1%	-19%	1%[60.1 µM]	9%
COCCSc1ccccc1C(=O)Nc1ccc(Cl)cc1	0%	10µM*	0%	-7%	-1%	-7%[11.6 µM]
C=CCn1c(COc2ccccc2F)nnc1SCC(=O)NC(=O)NCc1ccco1	-6%	32µM*	40µM*	?	?	-18%
COc1cc2c(NC3CCN(C)CC3)nc(N3CCCN(C)CC3)nc2cc1OCC1CCCNC1 (centres undefined)	20µM*	-22%	nt	nt	-17%	nt
O=C(/C=C/c1ccco1)NC(=S)Nc1ccccc1N1CCOCC1	?	-3%	2%	-19%	-14%	-10%
COc1ccc2nc(C)cc(Nc3ccc(C(=O)O)cc3)c2c1	11%	-5%	-3%	-5%	-3%	1%
CN(C)CCCN1C(=O)c2cccc3c(Br)ccc(c23)C1=O	18µM*	?	?	-2%	-6%	10%
Cc1ccc(S(=O)(=O)N2[C@@H](c3ccc(Cl)cc3)C(C(=O)O)=CC[C@H]2c2ccc(Cl)c(Cl)c2)cc1	?	?	nt	89µM*	-16%	-6%[11.6 µM]
COc1ccc(NC(=O)Nc2ccc([N+](=O)[O-])cc2)cn1	-18%	?	28µM*	?	-40%	?
CS(=O)(=O)Nc1ccc(-c2ccc(/C=C3\SC(N)=NC3=O)o2)cc1	-26%	?	40µM*	?	-8%	?
